Test results published in ChEMBL document CHEMBL4513216, “Probing the Open Global Health Chemical Diversity Library for Multistage-Active Starting Points for Next-Generation Antimalarials” (ACS Infect Dis, 2020).
Out of some 65,000 compounds screened, about 2,100 (3.2%) showed an effect of 50% or more. The median lay at about -52%. The entries come from a sample that favours strong results as a whole.

System: Plasmodium falciparum
Assay: Screen against P. falciparum Asexual Blood Stage (ABS), at 5uM
Assay type: functional, Dd2
Details: tested at 5 uM

| Compound | INHIBITION [%] |
| --- | --- |
| COCCN1CCN(CC2CCCCO2)CC1 (stereo not given) | -67.3 |
| CC(C)(C)OC(=O)N1CCCN(Cc2ccon2)c2ccccc21 | 84.5 |
| CCc1nc2c(c(NC3CCC3)n1)CCN(C(=O)CO)CC2 | -35.7 |
| Cc1ccc(C(=O)NC2CCN(C(=O)Nc3ccncc3)CC2)o1 | -195 |
| CN(C)c1ccc(CN(CCCn2ccnc2)Cc2c[nH]cn2)cc1 | 79.8 |
| Cc1nn(C)c(C)c1C1CCCN1Cc1nc(C)c2ccccc2n1 (stereo not given) | -19.2 |
| Cc1nccn1[C@@H]1CC[C@@H](N(C)S(=O)(=O)c2cccc(F)c2)[C@H]1O | -107 |
| Cc1cc(-c2cnc(N3CCCCCC3)nc2-c2cccnc2C)on1 | 3.45 |
| CN(Cc1ccco1)[C@@H]1CN(Cc2nccn2C)[C@@H]2CCCO[C@H]12 | -23.8 |
| Cc1ccc(-c2noc(CN3CCOC(Cn4cccn4)C3)n2)cc1 (stereo not given) | -105 |
| CN(CCc1ccccc1)Cc1c(C2CCNCC2)[nH]c2ncccc12 | 54.6 |
| Cc1nn(C)cc1CN1CCC(C2Nc3ccccc3S(=O)(=O)N2)CC1 (stereo not given) | -123 |
| O=C1NC(c2ccccc2)=N[C@@]12CC[C@@H]1CN(Cc3ccccc3)C[C@@H]12 | 42.6 |
| Fc1ccc(CN2C[C@@H]3OCCN(CCN4CCCC4)[C@@H]3C2)cc1 | -70.3 |
| CC(O)CN1CCN(C(=O)c2cc3ccccc3n2C)CC1 (stereo not given) | -75.1 |
| CCOC(=O)C1CCN(C(=O)CN2CCCC2c2ccsc2)CC1 (stereo not given) | 50.9 |
| Cc1nn(C)cc1CN1CCCCCC1c1ccccc1Cl (stereo not given) | -104 |
| CC(=O)N1CCC(c2n[nH]cc2-c2ccnc(N)c2)C1 (stereo not given) | -13.8 |
| COc1ccc(OC)c(-n2nnnc2SCC2CCCN(C)C2)c1 (stereo not given) | 42.8 |
| CN(C)CC(=O)N1CCC2(CCN(Cc3cccc(F)c3)CC2)C1 | 36.4 |
| CN1CCCCc2c1nc1c(c2N)CCC1 | 65.8 |
| CN(C)S(=O)(=O)N1CC[C@]2(O)CCN(Cc3cccc(F)c3)C[C@@H]2C1 | 20.7 |
| Cc1noc(C)c1-c1cccc(C2CCN(S(=O)(=O)N(C)C)CC2)n1 | -81.4 |
| O=C1CO[C@@H]2CN(S(=O)(=O)c3ccccc3F)C[C@H]2N1 | -30.8 |
| O=C(NCc1cc(=O)n2c(n1)CN(CC1CC1)CCC2)c1ccsc1 | -69.7 |
| CS(=O)(=O)NC[C@]12COC[C@H]1CN(CC1CCC1)C2 | -40 |
| Cc1ccc(C(=O)N2CC[C@@H]3[C@H]2CCC(=O)N3CCN(C)C)cn1 | -2.53 |

| Compound | INHIBITION [%] |
| --- | --- |
| CC(C)(C#N)c1ccccc1CN1CCC(N2CCCC2=O)CC1 | -50.6 |
| CCCNC(c1ccc(F)cc1)c1cccnc1 (stereo not given) | 35.6 |
| O=C(NCCc1cccs1)[C@]12COC[C@H]1CN(Cc1ccncc1)C2 | -31 |
| O=C(Cc1ccncc1)N1C[C@H]2CC[C@@H](C1)N(Cc1ccccc1)C2=O | -99.2 |
| CC(O)CNc1c(NCc2ccco2)c(=O)c1=O (stereo not given) | -192 |
| N#Cc1cccc(C(=O)N2CCCC(O)(CO)CC2)c1 (stereo not given) | -41.3 |
| COc1cccc(-c2noc(C3CCN(Cc4ccccc4F)C3)n2)c1 (stereo not given) | -118 |
| CC(C)(C)n1ncc2c1CCCC2NCc1cccc2c1OCCO2 (stereo not given) | 61.5 |
| CCCc1nccn1-c1cccc(CN2CCCC2)c1 | 53.1 |
| O=C(CCc1ccsc1)NC1CCN(c2cccc(F)c2)CC1 | -55.7 |
| Cc1nc(NC2(CN3CCCCC3)CCCCC2)c2cnn(C)c2n1 | 56 |
| CC(Cn1ccnc1)NC(=O)N1CCN(Cc2ccncc2)CC1 (stereo not given) | -125 |
| CC(NC(=O)NCCCn1cncn1)c1ccc(F)cc1 (stereo not given) | 20.8 |
| Cc1ccc(CN2Cc3nnn(C)c3C(COCC3CC3)C2)s1 (stereo not given) | -90.4 |
| Cc1nc(-c2cc(F)c3c(c2)CC(CN)O3)c[nH]1 (stereo not given) | 53.7 |
| Cc1noc(CNC(=O)C2CSCCC(=O)N2)n1 (stereo not given) | -164 |
| Cc1nc2c(c(NCCCN3CCOCC3)n1)CCN(C)C2 | -73.4 |
| COc1ccc(CN2CCCC2)cc1Oc1ccc(NC(C)=O)cc1 | -44.6 |
| COc1ccc(C2Nc3ccccc3C3=NCCCN32)cc1OC (stereo not given) | -62.4 |
| O=S(=O)(N1CCCC1)N1CC[C@H](c2ccccc2)[C@H]2NCCCC[C@H]21 | 48.5 |
| CCN1CCCC(O)(CNCc2ccccc2F)C1 (stereo not given) | 40.6 |
| Cc1noc(C)c1CN1Cc2ccnn2CC(C(=O)NCC2CC2)C1 (stereo not given) | -30.3 |
| CC(=O)N1[C@H](CN(C)C)C[C@@H]2CN(C(=O)c3cccn3C)CC[C@@H]21 | 56.5 |
| N#Cc1ccc(CN2CCCC3(Cc4ccccc4CNC3=O)C2)cc1 (stereo not given) | 10.7 |
| COc1cccc(CNCCc2cc(F)cc3c2OCOC3)c1 | 19.8 |
| N#CCCN(C(=O)CN1CCCC1C1CCCCC1)c1ccccc1 (stereo not given) | 52.2 |
| Cc1csc(N2CCCN(c3cc(C)nc(C)c3C#N)CC2)n1 | -45.8 |

| Compound | INHIBITION [%] |
| --- | --- |
| COCCn1cncc1Cn1cccc(C(F)(F)F)c1=O | -90.4 |
| Cc1nc2c(c(NCC(O)C(F)(F)F)n1)CCNCC2 (stereo not given) | -121 |
| CCOCc1ccc(CNC2=NCCCN2)cc1 | 55.7 |
| Cn1cc(CNC(=O)C2CCCN(Cc3cccc(F)c3)C2)cn1 (stereo not given) | -59.1 |
| COc1ccc2[nH]nc(CN3CCC(C(C)N(C)C)CC3)c2c1 (stereo not given) | 64.4 |
| COc1ccc(-c2csc3c2c(N)nc(=O)n3CCN(C)C)cc1 | -27.7 |
| Cc1nn(C)c2c(=O)n(C(C)C)c(NCCc3ccccc3)nc12 | 13.9 |
| Cc1ccc2c(c1)C(NCc1ncnn1C)CC2 (stereo not given) | -64.9 |
| CO[C@@H]1CCN(S(=O)(=O)c2cccs2)[C@H]1Cc1cccnc1 | -8.97 |
| Cc1ccc(S(=O)(=O)N2CC[C@@H](O)C2)c(F)c1 | -13.3 |
| CCc1cnc(N)nc1NCCc1ccc(OC)cc1OC | -6.25 |
| COc1ccccc1N1CCC(CNCc2cccc(OC)c2OC)C1 (stereo not given) | 57 |
| CCCOc1ncccc1CNc1nnc(C)c(C)c1C#N | -121 |
| NCC(=O)N1CCCC(c2cncc(Nc3ncccn3)n2)C1 (stereo not given) | -81.1 |
| Cc1cccc(C(C(=O)N2CC(Oc3ccccc3F)C2)N(C)C)c1 (stereo not given) | 2.84 |
| CCc1nnc2n1CC(CNCC1CCCC1)CC2 (stereo not given) | -108 |
| Cc1nc(C)c(C(=O)NCCn2nc3ccccn3c2=O)s1 | -42 |
| Cc1cnn(CCCOc2ccc3c(c2)OCO3)c1 | -30.8 |
| CC(c1ccccc1)N1CCC(NC(=O)CCc2ccsc2)CC1 (stereo not given) | 54.8 |
| Cc1ccc(OCC(O)CN2CCC(Cn3cc(C)cn3)CC2)cc1 (stereo not given) | -93.6 |
| COCCN1CCN(CCCS(=O)(=O)c2ccccc2)CC1C (stereo not given) | -121 |
| O=C(O)c1ccccc1-c1ccc(CNC(=O)C2CCOCC2)cc1 | -63.2 |
| Cc1ccc(C(=O)NCc2cc(F)ccc2N2CCCN(C)CC2)o1 | 34.9 |
| Cc1ccc(Nc2nccc(C3CCN(C(=O)CN)C3)n2)nc1 (stereo not given) | -205 |
| CC(=O)N1CCOC2(CCCN(C(=O)CCN3CCCCC3)C2)C1 (stereo not given) | 56 |
| Cc1nc(C)c(S(=O)(=O)NC(=O)c2sccc2C)s1 | -118 |
| O=C(NC1CC1)[C@H]1C[C@H]2OCC[C@H]2N(CC2CC2)C1 | -28.3 |

| Compound | INHIBITION [%] |
| --- | --- |
| Cc1nc(C2CCCN2Cc2nnc(C3CC3)o2)no1 (stereo not given) | -171 |
| Cc1ccc2c(c1)C(NCc1nnc3n1CCCCC3)CCCO2 (stereo not given) | -74.6 |
| CC1=NN(CC(=O)N2CC[C@@H]3[C@@H](CCC(=O)N3CC(C)C)C2)CC1 | -127 |
| Cc1cc2c(cc1Cl)C=CC1(CCN(CC(=O)N3CCCC3)CC1)O2 | 59.9 |
| CCC1(CC)C(=O)NC(=O)N/C1=N/c1cccc(OC)c1 | -27.2 |
| NC(=O)C1CCCN1Cc1cccc(NC(=O)c2cc(Cl)cc(Cl)c2)c1 (stereo not given) | -51 |
| CNC(=O)NC(=O)CN1CCC(c2cccc(F)c2)C1 (stereo not given) | -92.5 |
| O=C1CCCC2(CCN(C(=O)c3cnccn3)CC2)N1 | -96.5 |
| CCC1c2ccccc2CCN1CCCS(C)(=O)=O (stereo not given) | -4.08 |
| Fc1ccc(CNCc2nnc3n2CC(C(F)(F)F)CC3)c(F)c1 (stereo not given) | -35 |
| COCC(=O)N1CCC2(CC1)COc1ccccc1S(=O)(=O)N(C)C2 | -129 |
| COC(=O)NCC(=O)NCC1(c2c(F)cccc2F)CCCC1 | 69.7 |
| Cc1nccc(NCc2cncc3c2CCN(CC2CCOC2)C3)n1 (stereo not given) | -81.6 |
| CCc1nnc(Nc2cccc(C3CCN(CC4CC4)CC3)n2)s1 | 3.36 |
| Cc1cc2c(cc1CN1CCCCC1CCn1ccnc1C)OCO2 (stereo not given) | 67.7 |
| CCCc1cc(NCCN2CCNC2=O)n2nccc2n1 | -34.9 |
| Cc1ccc(CN2CCOC3(CCCN(c4cccc(F)c4)C3)C2)o1 (stereo not given) | 51.6 |
| CNc1cccc(C2CCCN(C(=O)Cc3ccccc3)C2)n1 (stereo not given) | -62.3 |
| O=C(NCc1nn(-c2ccccc2)c2c1CCC2)C1CC1 | -137 |
| CCOCc1nn(CC2CC2)c2c1CN(Cc1cccs1)CC2 | -70.5 |
| Cc1ccc(NC(=O)CC2Cn3ncnc3NC2=O)cc1C (stereo not given) | -65.7 |
| CCCN(CCC)c1ncc(S(=O)(=O)c2ccccc2)c(N)n1 | -9.26 |
| c1ncn(CC2CCCN(Cc3nnc(C4CC4)o3)C2)n1 (stereo not given) | -49 |
| O=C(O)c1cc(-c2ccn(CC3CC3)n2)n2ccccc12 | -74.2 |
